Hit rate of the full screen: of about 5,500 compounds, about 2,000 (36%) were called active. About 18% were inconclusive and are not listed. Rule as the data show it: active = normalized growth mostly below about 0.91 (no sharp cut-off); inconclusive = no clear call, values can overlap the other calls; inactive = mostly above about 0.92. The list shows a part of the results.
Assay: chemical genetic growth profiling, strain panel (AID 1159580);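 also: tested at 20 µM; growth read once vehicle control cultures reached saturation at 30 °C; 1 = growth at the plate median or of vehicle wells; lower values mean less growth of the strain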
Conditions: S. cerevisiae deletion strains, growth OD

Measured: normalized growth

N[C@H](C(=O)O)[C@H](O)C(=O)O
inactive: locus YAL013W, strain DEP1, stronger effect = lower value 0.972 | locus YAL040C, strain CLN3, stronger effect = lower value 0.965 | locus YCL061C, strain MRC1 (second series), stronger effect = lower value 0.994 | locus YDR150W, strain NUM1, stronger effect = lower value 1 | locus YDR363W, strain ESC2, stronger effect = lower value 0.987 | locus YER002W, strain NOP16, stronger effect = lower value 1 | locus YMR307W, strain GAS1, stronger effect = lower value 0.992 | locus YNL153C, strain GIM3, stronger effect = lower value 0.989 | locus YNL175C, strain NOP13, stronger effect = lower value 1.01 | locus YNL197C, strain WHI3, stronger effect = lower value 0.996 | locus YNL224C, strain SQS1, stronger effect = lower value 0.983 | locus YOR083W, strain WHI5 (second series), stronger effect = lower value 1.06 | locus YPL241C, strain CIN2, stronger effect = lower value 0.992

O=C(O)[C@@H](S)[C@@H](S)C(=O)O
active: locus YAL021C, strain ccr4, stronger effect = lower value 0.545 | locus YAL026C, strain drs2, stronger effect = lower value 0.836 | locus YBR009C, strain hhf1, stronger effect = lower value 0.875 | locus YBR231C, strain swc5, stronger effect = lower value 0.887 | locus YBR279W, strain paf1, stronger effect = lower value 0.922 | locus YDR069C, strain doa4, stronger effect = lower value 0.681 | locus YDR137W, strain rgp1, stronger effect = lower value 0.73 | locus YDR335W, strain msn5, stronger effect = lower value 0.911 | locus YDR392W, strain spt3, stronger effect = lower value 0.532 | locus YER155C, strain BEM2 (second series), stronger effect = lower value 0.662 | locus YFR010W, strain ubp6, stronger effect = lower value 0.828 | locus YGL173C, strain kem1, stronger effect = lower value 0.892 | locus YGL240W, strain doc1, stronger effect = lower value 0.886 | locus YGL253W, strain hxk2, stronger effect = lower value 0.678 | locus YHR013C, strain ard1, stronger effect = lower value 0.533 | locus YHR027C, strain rpn1, stronger effect = lower value 0.885 | locus YHR030C, strain SLT2, stronger effect = lower value 0.337 | locus YHR079C, strain IRE1, stronger effect = lower value 0.426 | locus YJL095W, strain BCK1, stronger effect = lower value 0.413 | locus YJL166W, strain qcr8, stronger effect = lower value 0.859 | locus YJR066W, strain TOR1, stronger effect = lower value 0.417 | locus YLL001W, strain dnm1, stronger effect = lower value 0.888 | locus YLR113W, strain HOG1, stronger effect = lower value 0.443 | locus YLR320W, strain mms22, stronger effect = lower value 0.798 | locus YLR357W, strain rsc2, stronger effect = lower value 0.798 | locus YLR370C, strain arc18, stronger effect = lower value 0.81 | locus YMR058W, strain fet3, stronger effect = lower value 0.832 | locus YMR205C, strain PFK2, stronger effect = lower value 0.808 | locus YNL071W, strain lat1, stronger effect = lower value 0.695 | locus YNL183C, strain NPR1, stronger effect = lower value 0.516 | locus YOR106W, strain vam3, stronger effect = lower value 0.496 | locus YOR231W, strain MKK1, stronger effect = lower value 0.324 | locus YOR270C, strain vph1, stronger effect = lower value 0.357 | locus YOR290C, strain snf2, stronger effect = lower value 0.722 | locus YPL051W, strain arl3, stronger effect = lower value 0.899 | locus YPL256C, strain CLN2, stronger effect = lower value 0.474
inactive: locus YAL030W, strain snc1, stronger effect = lower value 0.975 | locus YBL061C, strain skt5, stronger effect = lower value 0.967 | locus YBR023C, strain chs3, stronger effect = lower value 0.962 | locus YBR171W, strain sec66, stronger effect = lower value 0.976 | locus YCL011C, strain gbp2, stronger effect = lower value 0.921 | locus YCL016C, strain dcc1, stronger effect = lower value 0.945 | locus YCL061C, strain MRC1, stronger effect = lower value 0.936 | locus YCL069W, strain vba3, stronger effect = lower value 0.953 | locus YCR088W, strain abp1, stronger effect = lower value 0.971 | locus YDL005C, strain med2, stronger effect = lower value 1 | locus YDL040C, strain nat1, stronger effect = lower value 0.971 | locus YDR001C, strain nth1, stronger effect = lower value 0.971 | locus YDR159W, strain sac3, stronger effect = lower value 0.91 | locus YDR195W, strain ref2 1.01 | locus YDR297W, strain sur2, stronger effect = lower value 0.975 | locus YDR334W, strain swr1, stronger effect = lower value 0.958 | locus YEL003W, strain gim4, stronger effect = lower value 0.962 | locus YEL037C, strain rad23, stronger effect = lower value 0.953 | locus YEL061C, strain CIN8 (second series), stronger effect = lower value 0.977 | locus YER015W, strain faa2, stronger effect = lower value 0.958 | locus YER016W, strain bim1, stronger effect = lower value 0.952 | locus YER111C, strain swi4, stronger effect = lower value 0.965 | locus YGL167C, strain pmr1, stronger effect = lower value 0.976 | locus YGL227W, strain vid30, stronger effect = lower value 0.978 | locus YHR142W, strain chs7, stronger effect = lower value 0.937 | locus YJL092W, strain hpr5, stronger effect = lower value 0.932 | locus YJL095W, strain BCK1 (second series), stronger effect = lower value 0.973 | locus YJL115W, strain asf1, stronger effect = lower value 0.969 | locus YJL129C, strain trk1, stronger effect = lower value 0.982 | locus YJL154C, strain vps35, stronger effect = lower value 0.979 | locus YJL164C, strain tpk1, stronger effect = lower value 0.966 | locus YJL187C, strain SWE1, stronger effect = lower value 0.979 | locus YKL160W, strain elf1, stronger effect = lower value 0.974 | locus YKR026C, strain gcn3, stronger effect = lower value 0.978 | locus YKR091W, strain srl3, stronger effect = lower value 0.977 | locus YLL026W, stronger effect = lower value 0.932 | locus YLL041C, strain sdh2, stronger effect = lower value 0.978 | locus YLR027C, strain aat2, stronger effect = lower value 0.938 | locus YLR221C, strain rsa3, stronger effect = lower value 0.919 | locus YLR258W, strain gsy2, stronger effect = lower value 0.93 | locus YLR262C, strain YPT6 (second series), stronger effect = lower value 0.898 | locus YLR342W, strain FKS1, stronger effect = lower value 0.964 | locus YLR384C, strain iki3, stronger effect = lower value 0.979 | locus YML120C, strain ndi1, stronger effect = lower value 0.987 | locus YMR125W, strain sto1, stronger effect = lower value 0.951 | locus YMR129W, stronger effect = lower value 0.963 | locus YMR231W, strain pep5, stronger effect = lower value 0.982 | locus YNL209W, strain ssb2, stronger effect = lower value 0.974 | locus YNL248C, strain rpa49, stronger effect = lower value 0.926 | locus YNL322C, strain KRE1 (second series), stronger effect = lower value 0.97 | locus YNR049C, strain mso1, stronger effect = lower value 0.941 | locus YOR001W, strain rrp6, stronger effect = lower value 0.992 | locus YOR070C, strain gyp1, stronger effect = lower value 0.961 | locus YOR080W, strain dia2, stronger effect = lower value 0.968 | locus YOR083W, strain WHI5, stronger effect = lower value 0.924 | locus YOR265W, strain rbl2, stronger effect = lower value 0.976 | locus YPL078C, strain atp4, stronger effect = lower value 0.96 | locus YPL106C, strain sse1, stronger effect = lower value 0.931 | locus YPL240C, strain hsp82, stronger effect = lower value 0.987
